Measured values reported in the supplement of paper PMC11219838.

Tested on: Meloidogyne hapla J2
Experiment: proportion of mobile M. hapla J2 relative to DMSO control (fraction of DMSO control); higher = more viable, less nematicidal, active = 0.7 or less
Details: 60 µM; 5 days; temperature: 20 °C
In short: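 About 25 M. hapla J2 were placed in each well of a 96-well plate in distilled water, and compound was pinned in to a final 60 µM with 0.6% v/v DMSO. The sealed plates were shaken at 200 rpm at 20 °C for 5 days, after which 2 µL of 1 M NaOH went into each well. Mobility was then scored under the microscope and divided by the mean value from DMSO-only wells on the same plate. Each plate held eight such DMSO wells, and two biological replicates were averaged.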

| Structure (SMILES) | proportion of mobile M. hapla J2 |
| --- | --- |
| O=C(CSc1nnc(-c2ccco2)o1)Nc1ccccc1F | 0.933 (inactive) |
| COC(=O)CSc1nnc(-c2ccc(C(C)(C)C)cc2)o1 | 0.976 (inactive) |
| Cc1cc(OCc2nc(-c3ccncc3)no2)ccc1Br | 1.05 (inactive) |
| COc1ccc(OCc2nc(-c3ccccc3)no2)cc1 | 0.891 (inactive) |
| Cc1csc(NC(=O)CSc2nnc(-c3cccc(Cl)c3)o2)n1 | 1.05 (inactive) |
| CCN(CC)C(=O)CSc1nnc(-c2ccc(Cl)cc2Cl)o1 | 1.03 (inactive) |
| COc1ccccc1-c1noc(-c2ccccc2C)n1 | 0.962 (inactive) |
| N#Cc1ccc(CSc2nnc(-c3ccco3)o2)cc1 | 0.607 (active) |
| COc1ccc(-c2noc(COc3ccc(C)c(C)c3)n2)cc1 | 0.969 (inactive) |
| COc1nc(-c2ccccc2)ccc1-c1noc(-c2ccccc2C)n1 | 0.909 (inactive) |
| Clc1ccccc1-c1noc(-c2ccccc2Cl)n1 | 1.02 (inactive) |
| Cc1ccc(OCc2nc(-c3ccc(Cl)cc3)no2)cc1 | 0.901 (inactive) |
| c1csc(-c2nnc(-c3cccs3)o2)c1 | 0.754 (inactive) |
| Cc1cccc(-c2nc(-c3ccc(Br)cc3)no2)c1 | 1.01 (inactive) |
| Cc1cc(C)cc(OCc2nc(-c3ccccc3Cl)no2)c1 | 0.978 (inactive) |
| Cc1cc(OCc2nc(-c3ccccn3)no2)cc(C)c1Cl | 1.05 (inactive) |
| COc1ccccc1-c1nc(-c2ccc(Cl)cc2)no1 | 0.934 (inactive) |
| Cc1ccccc1OCc1nc(-c2cccc(NC(=O)c3ccco3)c2)no1 | 1.03 (inactive) |
| O=C(CSc1nnc(-c2ccco2)o1)c1ccccc1 | 0.974 (inactive) |

| Structure (SMILES) | proportion of mobile M. hapla J2 |
| --- | --- |
| COc1ccc(NC(=O)CSc2nnc(-c3ccccc3C)o2)cc1 | 0.838 (inactive) |
| Cc1cc(OCc2nc(-c3ccncc3)no2)c(C)c(C)c1Br | 1.06 (inactive) |
| Cc1ccccc1OCc1nc(-c2ccc3c(c2)OCO3)no1 | 0.878 (inactive) |
| Fc1ccc(-c2nc(-c3ccc(Br)cc3)no2)cc1 | 0.848 (inactive) |
| C=CCOc1cccc(-c2nc(-c3cccnc3)no2)c1 | 1.03 (inactive) |
| CCOc1nc(-c2ccc(C)cc2)ccc1-c1noc(-c2ccco2)n1 | 0.944 (inactive) |
| O=C(Nc1ccccc1-c1nc(-c2cccnc2)no1)c1ccccc1Cl | 0.983 (inactive) |
| COc1ccc(Cl)cc1-c1nc(-c2ccc3c(c2)OCO3)no1 | 0.957 (inactive) |
| CC(C)C(=O)Nc1ccccc1-c1nc(-c2cccnc2)no1 | 0.935 (inactive) |
| O=C(CSc1nnc(-c2ccncc2)o1)Nc1ccccc1Cl | 0.724 (inactive) |
| O=C(CSc1nnc(-c2ccncc2)o1)Nc1cc(C(F)(F)F)ccc1Cl | 0.841 (inactive) |
| COc1ccc(Cl)cc1-c1noc(-c2cccc(C)c2)n1 | 1.05 (inactive) |
| Cn1c(SCc2cccc(F)c2)nnc1-c1ccco1 | 0.929 (inactive) |
| O=C(CSc1nnc(-c2ccccc2)o1)Nc1ccc(Br)cc1F | 0.992 (inactive) |
| CC1CC(C)CN(C(=O)CSc2nnc(-c3ccccc3)o2)C1 (stereo unspecified) | 1.02 (inactive) |
| Fc1ccccc1-c1nc(-c2ccc(Cl)cc2)no1 | 0.956 (inactive) |
| Cc1ccc(OC(C)c2nc(-c3ccncc3)no2)cc1C (stereo unspecified) | 0.995 (inactive) |
| Cc1ccc(-c2nnc(SCc3ccc(Br)cc3)o2)cc1 | 0.923 (inactive) |
| CC(=O)Nc1ccc(-c2nnc(SCc3ccccc3)o2)cc1 | 0.954 (inactive) |

Tested on: Caenorhabditis elegans dauer (daf-2(e1370))
Experiment: proportion of mobile C. elegans dauer larvae relative to DMSO control (fraction of DMSO control); higher = more viable, less nematicidal, active = 0.63 or less; extreme values may be limits of the assay
Details: 60 µM; 5 days; temperature: 20 °C
In short: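 Compound was added by pinning to 60 µM final, giving 0.6% v/v DMSO, in 96-well plates containing about 20 C. elegans dauers per well in liquid NGM. These dauers came from synchronized larvae held on MYOB plates with E. coli OP50 for 48 h at 25 °C. Plates were sealed and shaken at 200 rpm at 20 °C for 5 days. Under a dissection microscope, the proportion of mobile worms was scored relative to DMSO wells, and two biological replicates were averaged.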

| Structure (SMILES) | proportion of mobile C. elegans dauer larvae |
| --- | --- |
| O=C(CSc1nnc(-c2ccco2)o1)Nc1ccccc1F | 1 (inactive) |
| COC(=O)CSc1nnc(-c2ccc(C(C)(C)C)cc2)o1 | 1 (inactive) |
| Cc1cc(OCc2nc(-c3ccncc3)no2)ccc1Br | 1 (inactive) |
| COc1ccc(OCc2nc(-c3ccccc3)no2)cc1 | 1 (inactive) |
| Cc1csc(NC(=O)CSc2nnc(-c3cccc(Cl)c3)o2)n1 | 1 (inactive) |
| CCN(CC)C(=O)CSc1nnc(-c2ccc(Cl)cc2Cl)o1 | 1 (inactive) |
| COc1ccccc1-c1noc(-c2ccccc2C)n1 | 1 (inactive) |
| N#Cc1ccc(CSc2nnc(-c3ccco3)o2)cc1 | 1 (inactive) |
| COc1ccc(-c2noc(COc3ccc(C)c(C)c3)n2)cc1 | 1 (inactive) |
| COc1nc(-c2ccccc2)ccc1-c1noc(-c2ccccc2C)n1 | 1 (inactive) |
| Clc1ccccc1-c1noc(-c2ccccc2Cl)n1 | 1 (inactive) |
| Cc1ccc(OCc2nc(-c3ccc(Cl)cc3)no2)cc1 | 1 (inactive) |
| c1csc(-c2nnc(-c3cccs3)o2)c1 | 0.786 (inactive) |
| Cc1cccc(-c2nc(-c3ccc(Br)cc3)no2)c1 | 1 (inactive) |
| Cc1cc(C)cc(OCc2nc(-c3ccccc3Cl)no2)c1 | 1 (inactive) |
| Cc1cc(OCc2nc(-c3ccccn3)no2)cc(C)c1Cl | 1 (inactive) |
| COc1ccccc1-c1nc(-c2ccc(Cl)cc2)no1 | 1 (inactive) |
| Cc1ccccc1OCc1nc(-c2cccc(NC(=O)c3ccco3)c2)no1 | 1 (inactive) |
| O=C(CSc1nnc(-c2ccco2)o1)c1ccccc1 | 1 (inactive) |

| Structure (SMILES) | proportion of mobile C. elegans dauer larvae |
| --- | --- |
| COc1ccc(NC(=O)CSc2nnc(-c3ccccc3C)o2)cc1 | 1 (inactive) |
| Cc1cc(OCc2nc(-c3ccncc3)no2)c(C)c(C)c1Br | 1 (inactive) |
| Cc1ccccc1OCc1nc(-c2ccc3c(c2)OCO3)no1 | 1 (inactive) |
| Fc1ccc(-c2nc(-c3ccc(Br)cc3)no2)cc1 | 1 (inactive) |
| C=CCOc1cccc(-c2nc(-c3cccnc3)no2)c1 | 1 (inactive) |
| CCOc1nc(-c2ccc(C)cc2)ccc1-c1noc(-c2ccco2)n1 | 1 (inactive) |
| O=C(Nc1ccccc1-c1nc(-c2cccnc2)no1)c1ccccc1Cl | 1 (inactive) |
| COc1ccc(Cl)cc1-c1nc(-c2ccc3c(c2)OCO3)no1 | 1 (inactive) |
| CC(C)C(=O)Nc1ccccc1-c1nc(-c2cccnc2)no1 | 1 (inactive) |
| O=C(CSc1nnc(-c2ccncc2)o1)Nc1ccccc1Cl | 1 (inactive) |
| O=C(CSc1nnc(-c2ccncc2)o1)Nc1cc(C(F)(F)F)ccc1Cl | 1 (inactive) |
| COc1ccc(Cl)cc1-c1noc(-c2cccc(C)c2)n1 | 1 (inactive) |
| Cn1c(SCc2cccc(F)c2)nnc1-c1ccco1 | 1 (inactive) |
| O=C(CSc1nnc(-c2ccccc2)o1)Nc1ccc(Br)cc1F | 1 (inactive) |
| CC1CC(C)CN(C(=O)CSc2nnc(-c3ccccc3)o2)C1 (stereo unspecified) | 1 (inactive) |
| Fc1ccccc1-c1nc(-c2ccc(Cl)cc2)no1 | 1 (inactive) |
| Cc1ccc(OC(C)c2nc(-c3ccncc3)no2)cc1C (stereo unspecified) | 1 (inactive) |
| Cc1ccc(-c2nnc(SCc3ccc(Br)cc3)o2)cc1 | 1 (inactive) |
| CC(=O)Nc1ccc(-c2nnc(SCc3ccccc3)o2)cc1 | 1 (inactive) |
